PubChem BioAssay AID624330 (Southern Research Specialized Biocontainment Screening …, 2012)
About 2,100 (0.62%) of roughly 340,000 compounds were called active.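 Rule for the calls: active = first-screen hits whose inhibition reached a set limit at any dose in the follow-up dose series; inconclusive = inhibition above the set first-screen limit but never retested; inactive = the rest.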 Only a sample is shown. Measured potencies and affinities stand elsewhere.

Biological target: Rac GTPase-activating protein 1 (Homo sapiens) (UniProt Q9H0H5)
Sequence (Q9H0H5 whole entry, looked up): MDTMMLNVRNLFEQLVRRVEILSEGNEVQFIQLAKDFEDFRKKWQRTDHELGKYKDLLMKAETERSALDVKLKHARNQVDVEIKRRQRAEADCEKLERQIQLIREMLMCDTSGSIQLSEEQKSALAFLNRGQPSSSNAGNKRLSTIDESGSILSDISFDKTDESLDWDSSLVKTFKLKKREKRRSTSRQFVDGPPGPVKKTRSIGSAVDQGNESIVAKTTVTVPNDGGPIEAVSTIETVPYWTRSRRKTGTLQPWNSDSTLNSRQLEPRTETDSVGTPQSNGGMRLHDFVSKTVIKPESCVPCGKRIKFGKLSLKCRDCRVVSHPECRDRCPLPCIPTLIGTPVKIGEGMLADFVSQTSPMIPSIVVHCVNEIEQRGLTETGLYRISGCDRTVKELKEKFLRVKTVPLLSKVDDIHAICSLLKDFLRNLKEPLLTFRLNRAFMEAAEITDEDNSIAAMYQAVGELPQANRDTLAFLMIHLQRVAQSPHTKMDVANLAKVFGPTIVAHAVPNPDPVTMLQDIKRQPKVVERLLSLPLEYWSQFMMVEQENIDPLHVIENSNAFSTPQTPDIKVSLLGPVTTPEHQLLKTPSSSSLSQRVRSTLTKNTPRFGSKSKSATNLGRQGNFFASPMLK
Assay: MgcRacGAP GTPase-activating activity inhibitors, confirmation, biochemical, ADP Hunter fluorescence, primary and confirmatory (AID 624330);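 note: fluorescence reports GDP produced by GAP-driven GTP hydrolysis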
Conditions: MgcRacGAP-stimulated Rac1 GTP hydrolysis, at 30 µM, stronger effect = higher value, GST-tagged Rac1 F28L mutant substrate

inhibition, inactive:
O=C(O)CCNS(=O)(=O)c1ccc2c(c1)OCCCO2 9.26%
Cc1ccc(Cl)c(NC(=O)CN2C(=O)C(C)N(c3ccc(F)cc3)C2=O)c1Cl (stereo not drawn) 15.2%
Cc1ccc(N2CC(C(=O)Nc3ccc(N4CCOCC4)cc3)CC2=O)cc1C (stereo not drawn) 1.23%
Cc1ccc(N2CC(C(=O)Nc3ccc4c(c3)OCCO4)CC2=O)cc1C (stereo not drawn) 10.2%
CC1CCc2sc(C(=O)NC3CCN(Cc4ccccc4)CC3)cc2C1 (stereo not drawn) 3.25%
N#Cc1c(Nc2ccccc2)sc(C(=O)c2ccccc2)c1N -10.7%
CSc1nsc(/C=C/Nc2ccc(Cl)cc2)c1C#N 6.16%
Cc1nsc(Nc2ccc([N+](=O)[O-])cc2)c1C#N 2.18%
Cc1nsc(Nc2ccccc2)c1C#N 4.71%
Cn1ncc2c(Nc3cc(Cl)cc(Cl)c3)ncnc21 11.1%
CN(CC(=O)Nc1ccccc1Cl)C(=O)COC(=O)c1ccccc1[N+](=O)[O-] 11.2%
Cc1cccc(CCN2CCN=C2Nc2ccccc2)c1 10.2%
CCNS(=O)(=O)c1ccc(NC(=O)c2cccnc2)cc1 -7.35%
C=CCOc1ccc(/C=N/NC(=O)C2CCCC2)cc1OCC 7.59%
CCOc1ccc(/C=N/NC(=O)C2CC2)cc1OC 4.39%
COc1ccc(/C=N/NC(=O)c2cc(C3CC3)[nH]n2)cc1OC 7.5%
COc1cc(/C=N/NC(=O)C2CCN(CC(O)COCc3ccccc3)CC2)cc(OC)c1OC (stereo not drawn) -0.29%
COc1ccc(/C=N/NC(=O)c2ccc(=O)n(C)c2)cc1OC 11.2%
CCOc1cccc(/C=N/NC(=O)c2cc(C3CC3)[nH]n2)c1O 9.09%
CCOc1cc(/C=N/NC(=O)C2CCCC2)ccc1OC(C)C 7.91%
Cn1cc(C(=O)N/N=C/c2cccc(O)c2)ccc1=O 7.64%
COc1cc(/C=N/NC(=O)c2ccc(NC(=O)C3CC3)cc2)ccc1OC(C)=O 7.67%
COc1cc(/C=N/NC(=O)c2ccc(NC(=O)C3CCCCC3)cc2)ccc1O 8.05%
CCn1cc(/C=C(\NC(=O)c2ccccc2)C(=O)NCCCN2CCOCC2)c2ccccc21 13%
COc1ccc(/[N+]([O-])=C/c2ccco2)cc1 9.73%
CC(C)CNC(=O)NC(=O)COC(=O)c1cc(F)cc(F)c1 2.44%
CCn1c(SCC(=O)N/N=C/c2ccc(O)c(OC)c2)nc2ccccc21 12%
C/C(=N/NC(=O)CSc1nc2ccccc2n1C)c1ccco1 7.14%
COc1cc(/C=N/NC(=O)CSc2nc3ccccc3n2C)cc(OC)c1OC -9.37%
C/C(=N/NC(=O)CSc1nc2ccccc2n1C)c1ccncc1 8.72%
CC(=NNC(=O)CSc1nc2ccccc2o1)c1ccco1 3.04%
C/C(=N\NC(=O)CSc1nc2ccccc2o1)c1cccc(O)c1 10.7%
COc1ccccc1C(=O)NC(CCSC)C(=O)NCC(c1ccco1)N(C)C (stereo not drawn) 10.1%
O=C(O)c1ccc(N2CCS(=O)(=O)CC2)cc1 2.19%
CON(C)c1nc(NCC(C)C)nc(OCC#N)n1 -6.48%
CCn1c(=O)c2cc(C(=O)N3CCN(C)CC3)sc2c2ccccc21 7.75%
COc1ccc(NC(=O)CC2S/C(=N\c3nccs3)N(C)C2=O)cc1 (stereo not drawn) 13.7%
COc1cc2nncc(SC)c2cc1OC 8.55%
CCCn1c(SCC(=O)N(CC)c2c(N)n(Cc3ccccc3)c(=O)[nH]c2=O)nnc1-c1ccncc1 -0.81%
COc1ccc(OCCCC(=O)NCCc2ccc(OC)c(OC)c2)cc1 5.19%
O=C(CNCc1cccnc1)Nc1cc(C(F)(F)F)ccc1N1CCOCC1 28.2%
CCC(=O)Nc1cc(C(F)(F)F)ccc1N1CCOCC1 -1.84%
O=C(c1cc(Br)c[nH]1)N1CCSCC1 9.76%
COc1ccc(CN2CCN(C3CCOCC3)CC2CCO)c(C)c1C (stereo not drawn) 13%
COc1cc(C2=NOC(C(=O)N3CCOCC3)C2)cc(OC)c1OC (stereo not drawn) 7.04%
OCCN1CCN(CCCN2c3ccccc3Sc3ccc(C(F)(F)F)cc32)CC1 3.74%
OCCN1CCN(C(=S)Nc2cccc(C(F)(F)F)c2)CC1 24%
C[C@@H]1CN([C@@H](C)CO)C(=O)c2cc(Br)cnc2O[C@H]1CN(C)C(=O)CCN1CCCCC1 14.8%
S=C(N/N=C/c1ccc(Cl)cc1)N1CCOCC1 0.9%
O=[N+]([O-])c1cc(Cl)cc(/C=N/NC(=S)Nc2cc(S(=O)(=O)N3CCOCC3)ccc2Cl)c1O 10%
O=S(=O)(c1ccc(Cl)c(NC(=S)N/N=C/c2c(F)cccc2F)c1)N1CCOCC1 9.48%
Cc1ccc(/C=N/NC(=S)N2CCOCC2)cc1 4.05%
N#Cc1ccccc1NS(=O)(=O)c1cc2c3c(c1)CCC(=O)N3CCC2 -1.72%
COc1cc(NC(=O)CCN2CCN(CCO)CC2)cc(OC)c1 4.08%
OC(CNCC1COc2ccccc2O1)COc1ccccc1F (stereo not drawn) 8.38%
OC(CNCC1COc2ccccc2O1)COc1ccc(Cl)cc1 (stereo not drawn) 6.5%
Cc1ccc2nc(C)cc(C(=O)N3CCCC(CO)(Cc4ccccc4C)C3)c2c1 (stereo not drawn) 8.23%
CN(C)c1ccc(CN(C)C2CCCCC2)cc1 7.28%
CN(C)c1ccc(CCc2ccc(N)cc2)cc1 31.6%
COc1ccc(C(CCNCc2ccc(OC(C)C)cc2)c2ccccc2OC)cc1 (stereo not drawn) 7.13%
Cc1c(N2C(=O)/C(=C/c3ccccc3)SC2=S)c(=O)n(-c2ccccc2)n1C 6.19%
Cc1c(N=C2C(=O)Nc3ccccc32)c(=O)n(-c2ccccc2)n1C 1.01%
COc1cc(/C=C2\SC(=Nc3ccc(O)cc3)NC2=O)cc(OC)c1O 27.1%
CCc1ccc(N=C2NC(=O)/C(=C/c3cc(OC)c(O)c(OC)c3)S2)cc1 14.6%
O=C1NC(=Nc2ccccc2)S/C1=C\c1ccccc1 3.51%
Cc1c(N2C(=O)/C(=C\c3ccccc3O)SC2=S)c(=O)n(-c2ccccc2)n1C 3.93%
Cn1c(SCC(=O)NCc2cccs2)nnc1-c1ccncc1 5.96%
O=C(NCc1cc(C(F)(F)F)ccc1Cl)c1cccc2c1C(=O)c1ccc(N3CCCCC3)cc1S2(=O)=O 5.32%
COC(=O)C1CC2=C(CCCC2=O)NC1=O (stereo not drawn) 5.59%
COc1ccc(O)c(-c2cc(-c3cccc(Br)c3)n[nH]2)c1 10.7%
COc1ccc(NC(=O)C2CCN(C(=O)Cc3ccccc3)CC2)c(OC)c1 8.8%
C/C(=N\NS(C)(=O)=O)c1ccc(C)cc1 5.59%
Cc1cccc(C(=O)Nc2ccc(C(=O)N/N=C/c3ccco3)cc2)c1 1.6%
CN(Cc1ccc(Cl)cc1Cl)C(=O)C1CSC2(C)CCC(=O)N12 (stereo not drawn) 7.87%
O=S(=O)(/N=C(/Nc1nccs1)c1ccc(F)cc1)c1ccccc1 -7.34%
Cc1cccc(C)c1OCCCN1CCOCC1 9.47%
COc1cccc(OC)c1OCCCCN1CCCCC1 19.4%
COc1cccc(OC)c1OCCN1CCCC1 -3.59%
COc1cccc(OC)c1OCCCCCCN1CCN(C)CC1 4.56%
O=[N+]([O-])c1ccc(/C=N\N2CCN(Cc3ccccc3Cl)CC2)cc1 10%
CC(=O)N1c2ccc(S(=O)(=O)NCCC(=O)NC3CCC(C)CC3)cc2CC1C (stereo not drawn) 6.14%
O=C(CSCC(=O)OCC(=O)c1ccc(Br)cc1)Nc1ccc(Br)cc1 2.71%
C=CCn1c(C)cc(C(=O)COC(=O)CCc2cc(OC)c(OC)c(OC)c2)c1C 1.52%
COc1ccccc1NS(=O)(=O)c1ccc(C(=O)NCC(c2ccco2)N2CCCCC2)cc1 (stereo not drawn) -5.8%
Cc1ccc(Cl)c(OCCCCN(C)Cc2ccccc2)c1 26.2%
Cc1ccc(C(C)C)c(OCCCN(C)Cc2ccccc2)c1 13%
Cc1cc(C)c(OCCN(C)Cc2ccccc2)c(Br)c1 9.5%
Cc1cc(C)c(C)c(OCCCCN(C)Cc2ccccc2)c1 26.2%
COc1ccc(-c2c[n+]3c4n2CCCCC4=C(c2ccccc2)C3)cc1 8.53%
CCOC(=O)C1CCN(C(=O)CN2C(=O)c3cccnc3Oc3ccccc32)CC1 6.53%
COc1ccc(NC(=O)CCNS(=O)(=O)c2ccc3c(c2)CC(C)N3C(=O)C2CC2)cc1 (stereo not drawn) 8.6%
COc1ccc(-c2cc(C(=O)N(C)Cc3ccc(F)cc3)c3ccccc3n2)cc1OC 9.06%
CCSc1nnc([C@H](Cc2c[nH]c3ccccc23)NC(=O)OC(C)(C)C)o1 5.34%
Cc1ccc(NCCC(=O)c2cccs2)cc1Cl -0.47%
COc1ccc(NC(=O)CCC(=O)c2cccs2)cc1Cl 1.13%
Cc1ccc(OC(=O)C(F)(F)F)c2c1NCCC2 22.1%
O=C1CCNc2c(Cl)cc(Cl)cc21 -0.57%
COCc1[nH][nH]c(=O)c1C=Nc1ccc(Cl)cc1 8.52%
